Among the test systems are HCT-15 colon; HT29 colon; SNB-19 CNS; U251 CNS; PC-3 prostate; SK-MEL-5 melanoma; UACC-62 melanoma; LOX IMVI melanoma; SK-MEL-28 melanoma; SK-MEL-2 melanoma; EKVX NSCLC; SN12C renal; UO-31 renal; TK-10 renal; ACHN renal; CAKI-1 renal; A498 renal; CCRF-CEM leukemia; MOLT-4 leukemia.
Experiment in all cases: NCI-60 one-dose screen, 48 h (100 = growth as untreated, 0 = no growth, -100 = all killed)
Conditions in all cases: 10 µM unless noted

Each structure is given as a SMILES string. This is part of a sample that, as a whole, favours compounds with a hit. Of some 83,000 tested, about 20% had one in any assay.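 Step 1: grow cells in 96-well plates. Step 2: add test compound at a single concentration. Step 3: incubate 48 h. Step 4: record percent growth.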 Values without a mark were called inactive. Calls of active or inactive are those of the source. Rule for the calls: active = growth percent below 10; inactive = the rest.

Turning to `CCCCCCCCCCCCCCCCCCNC(=O)[C@H]1CSC(c2ccc(OC)c(F)c2)N1` (some centres undefined), the growth in the experiment with HCT-15 colon is 71%; in the experiment on HT29 colon, 8.84% (active); with SNB-19 CNS, 65.1%; in the experiment on U251 CNS, -53.1% (active); in the experiment on PC-3 prostate, 54.2%; with SK-MEL-5 melanoma it was 23.8%. Besides, the growth was -86.5% (active) with UACC-62 melanoma; 30.1% with LOX IMVI melanoma; -74.5% (active) in the experiment with SK-MEL-28 melanoma; -54.1% (active) with SK-MEL-2 melanoma; 17.5% in the experiment on EKVX NSCLC; -80.7% (active) in the experiment on SN12C renal. Also, the growth was 66.6% in the experiment with UO-31 renal; 59.5% in the experiment with TK-10 renal; 87.8% with ACHN renal; 52.9% with CAKI-1 renal; 64.9% with A498 renal; -14.4% (active) with CCRF-CEM leukemia. Further, the growth in the experiment with MOLT-4 leukemia is 10% (active).
As for `COc1ccc(S(=O)(=O)NCCCNc2cc(-c3c(-c4cccc(OC)c4)nc4sccn34)ccn2)cc1`, the growth in the experiment with HCT-15 colon was 35.7%; with HT29 colon it was 35%; in the experiment with SNB-19 CNS, 62.7%; in the experiment with U251 CNS it was 59.4%; in the experiment on PC-3 prostate it was 26.9%; with SK-MEL-5 melanoma, -10.9% (active). For the same compound, the growth was 20.4% with UACC-62 melanoma; 46.6% with LOX IMVI melanoma; 65.5% with SK-MEL-28 melanoma; 53.3% in the experiment on SK-MEL-2 melanoma; 48.4% in the experiment on EKVX NSCLC; 36% in the experiment on SN12C renal. Further, the growth in the experiment on UO-31 renal is 18%; in the experiment with TK-10 renal, 73.4%; in the experiment with ACHN renal, 33.2%; in the experiment on CAKI-1 renal, 32%; with A498 renal, 36.7%; in the experiment with CCRF-CEM leukemia, 26.5%. Besides, in the experiment with MOLT-4 leukemia, the growth is 19.2%.
For `COc1ccc(S(=O)(=O)NCCNc2nccc(-c3c(-c4cccc(N)c4)nc4sccn34)n2)cc1`, the growth with HCT-15 colon is 101%; with HT29 colon, 93.5%; with SNB-19 CNS, 108%; in the experiment with U251 CNS it was 104%; in the experiment on PC-3 prostate, 83.6%; in the experiment on SK-MEL-5 melanoma it was 98%. Moreover, the growth in the experiment on UACC-62 melanoma is 100%; with LOX IMVI melanoma, 98.4%; in the experiment with SK-MEL-28 melanoma, 117%; in the experiment with SK-MEL-2 melanoma it was 108%; in the experiment with EKVX NSCLC it was 95.4%; in the experiment on SN12C renal, 95.7%. Also, the growth with UO-31 renal was 83.2%; in the experiment with TK-10 renal it was 115%; in the experiment with ACHN renal it was 95.3%; with CAKI-1 renal, 93.8%; in the experiment with A498 renal, 91.6%; in the experiment on CCRF-CEM leukemia, 101%. Besides, in the experiment with MOLT-4 leukemia, the growth is 99%.
For `CC[C@H](Nc1ncnc(N)c1C(N)=O)c1nc2cccc(NCc3ccc(C(=O)NO)cc3)c2c(=O)n1-c1ccccc1`, the growth in the experiment on HCT-15 colon was 105%; in the experiment on HT29 colon, 88.7%; with SNB-19 CNS it was 68.2%; with U251 CNS, 52.9%; in the experiment with PC-3 prostate it was 92.1%; in the experiment on SK-MEL-5 melanoma it was 87.9%. For the same compound, the growth in the experiment on UACC-62 melanoma was 63.3%; with LOX IMVI melanoma, 103%; in the experiment on SK-MEL-28 melanoma it was 69.2%; with SK-MEL-2 melanoma, 82.8%; with EKVX NSCLC, 99.7%; in the experiment with SN12C renal, 81.5%. Moreover, the growth was 71.8% with UO-31 renal; 69.9% in the experiment with TK-10 renal; 91% with ACHN renal; 93.2% in the experiment with CAKI-1 renal; 90.8% in the experiment with A498 renal; 33% in the experiment with CCRF-CEM leukemia. In the experiment on MOLT-4 leukemia, the growth is 67.8%.
On to `C=C1CC2(OC1=O)C(=O)N(CCCCCCCCCCCCN1C(=O)C3(CC(=C)C(=O)O3)c3ccccc31)c1ccccc12` (centres undefined), for which the growth in the experiment with HCT-15 colon was 65%; in the experiment with HT29 colon, 86.7%; in the experiment on SNB-19 CNS, 89.5%; with U251 CNS, 74.3%; with PC-3 prostate it was 64.7%; in the experiment on SK-MEL-5 melanoma it was 86.4%. Besides, the growth was 78.9% in the experiment on UACC-62 melanoma; 4.86% (active) in the experiment on LOX IMVI melanoma; 89.3% in the experiment with SK-MEL-28 melanoma; 73.3% with SK-MEL-2 melanoma; 98% in the experiment with EKVX NSCLC; 53.1% in the experiment on SN12C renal. For the same compound, the growth in the experiment on UO-31 renal was 76.6%; in the experiment on TK-10 renal, 96.1%; with ACHN renal it was 97.8%; in the experiment on CAKI-1 renal, 80.2%; with A498 renal it was 59.5%; in the experiment with CCRF-CEM leukemia, 4.77% (active). In addition, the growth in the experiment on MOLT-4 leukemia was 2.36% (active).
For `O=C(Nc1ccc(Oc2ccc(F)cc2)c(Cl)c1)c1cccnc1`, the growth in the experiment with HCT-15 colon is 84.3%; in the experiment on HT29 colon, 88.5%; in the experiment on SNB-19 CNS it was 93.2%; in the experiment on U251 CNS it was 89%; in the experiment on PC-3 prostate it was 90.7%; in the experiment on SK-MEL-5 melanoma it was 79.5%. Besides, the growth in the experiment with UACC-62 melanoma is 81.3%; in the experiment with LOX IMVI melanoma, 91.2%; with SK-MEL-28 melanoma, 103%; in the experiment on SK-MEL-2 melanoma it was 91.3%; in the experiment on EKVX NSCLC it was 81.9%; in the experiment on SN12C renal, 95.8%. For the same compound, the growth is 80.9% in the experiment on UO-31 renal; 97.7% in the experiment on TK-10 renal; 99.5% in the experiment with ACHN renal; 86.9% in the experiment with CAKI-1 renal; 70.8% in the experiment on A498 renal; 101% in the experiment on CCRF-CEM leukemia. In addition, the growth in the experiment on MOLT-4 leukemia was 105%.
Consider `O=C1/C(=C/c2ccc(F)cc2)CN(C(=O)CCN2CCC(=NO)CC2)C/C1=C\c1ccc(F)cc1`, for which the growth in the experiment on HCT-15 colon is -58% (active); in the experiment on HT29 colon, -76.2% (active); in the experiment with SNB-19 CNS, -37.9% (active); in the experiment on U251 CNS it was -65.1% (active); in the experiment on PC-3 prostate it was -23.9% (active); in the experiment with SK-MEL-5 melanoma, -89.6% (active). For the same compound, the growth in the experiment on UACC-62 melanoma is -67.2% (active); in the experiment on LOX IMVI melanoma it was -89.6% (active); in the experiment with SK-MEL-28 melanoma it was -59.1% (active); in the experiment on SK-MEL-2 melanoma, -14% (active); in the experiment on EKVX NSCLC it was -21.4% (active); in the experiment on SN12C renal, -35.4% (active). The growth with UO-31 renal is -100% (active); with TK-10 renal, -5.74% (active); in the experiment with ACHN renal it was -66.3% (active); in the experiment with CAKI-1 renal, -46.4% (active); with A498 renal it was 24.9%; in the experiment on CCRF-CEM leukemia, -18.3% (active). Moreover, the growth in the experiment with MOLT-4 leukemia was 0.0352% (active).
On to `OC(c1cccc(C(F)(F)F)c1)c1cnccc1NC1CCCCCC1` (centres undefined), for which the growth with HCT-15 colon was 8.21% (active); with HT29 colon, -6.41% (active); with SNB-19 CNS it was 69.3%; in the experiment on U251 CNS it was -2.39% (active); with PC-3 prostate, 22.4%; in the experiment with SK-MEL-5 melanoma, -68.2% (active). Besides, the growth in the experiment with UACC-62 melanoma is 55%; in the experiment with LOX IMVI melanoma, -18.7% (active); with SK-MEL-28 melanoma, -12.9% (active); in the experiment with SK-MEL-2 melanoma, 43%; in the experiment on EKVX NSCLC, 57.3%; with SN12C renal it was 54.1%. Further, the growth in the experiment on UO-31 renal was 28.7%; with TK-10 renal, 60.4%; with ACHN renal it was 43.9%; in the experiment on CAKI-1 renal it was 40.4%; with A498 renal, 50.3%; in the experiment with CCRF-CEM leukemia, 30.5%. In addition, the growth in the experiment with MOLT-4 leukemia is 22.6%.
As for `CCOC(=O)c1cnc2ccc(OC)cc2c1Nc1cccc(S(=O)(=O)NC)c1`, the growth is 82.3% in the experiment with HCT-15 colon; 112% in the experiment with HT29 colon; 89% in the experiment with SNB-19 CNS; 71.6% with U251 CNS; 95.3% in the experiment on PC-3 prostate; 100% in the experiment with SK-MEL-5 melanoma. Besides, the growth was 103% in the experiment with UACC-62 melanoma; 99.1% in the experiment on LOX IMVI melanoma; 85.9% in the experiment on SK-MEL-28 melanoma; 102% with SK-MEL-2 melanoma; 104% with EKVX NSCLC; 92.9% in the experiment with SN12C renal. For the same compound, the growth was 93.6% in the experiment with UO-31 renal; 110% in the experiment with TK-10 renal; 91.5% in the experiment on ACHN renal; 89.4% in the experiment with CAKI-1 renal; 95.9% in the experiment with A498 renal; 93% in the experiment on CCRF-CEM leukemia. Besides, the growth in the experiment on MOLT-4 leukemia was 99.2%.
With `Cc1cc(N/N=C/c2nc(-c3ccc(Cl)cc3)oc2C)c2cc(Cl)ccc2n1`, the growth with HCT-15 colon was -52.6% (active); in the experiment on HT29 colon, -51.2% (active); in the experiment with SNB-19 CNS it was 29.3%; with U251 CNS it was -54.5% (active); in the experiment on PC-3 prostate, 67%; in the experiment with SK-MEL-5 melanoma, 95.1%. For the same compound, the growth is 29.7% with UACC-62 melanoma; -66.7% (active) with LOX IMVI melanoma; 10.3% in the experiment with SK-MEL-28 melanoma; 104% in the experiment with SK-MEL-2 melanoma; 92% in the experiment with EKVX NSCLC; -5.24% (active) with SN12C renal. For the same compound, the growth in the experiment with UO-31 renal was 21.2%; in the experiment on TK-10 renal it was 30.5%; with ACHN renal it was 63.4%; in the experiment with CAKI-1 renal, 90.2%; in the experiment on A498 renal it was 86.9%; with CCRF-CEM leukemia it was -24.3% (active). Also, the growth in the experiment on MOLT-4 leukemia was -20.7% (active).
As for `CC1=C(C)C(=O)OC([C@](C)(O)[C@]2(O)CC[C@@]3(O)[C@@H]4C[C@H]5O[C@]56CC=CC(=O)[C@]6(C)[C@H]4CC[C@]23COC(=O)c2ccc(C)o2)C1` (some centres undefined), the growth is -86.2% (active) in the experiment with HCT-15 colon; -73.6% (active) in the experiment with HT29 colon; -85% (active) with SNB-19 CNS; -85.2% (active) with U251 CNS; -35% (active) in the experiment with PC-3 prostate; -80.6% (active) in the experiment with SK-MEL-5 melanoma. The growth with UACC-62 melanoma was -83.3% (active); in the experiment on LOX IMVI melanoma, -95% (active); with SK-MEL-28 melanoma, -86.1% (active); with SK-MEL-2 melanoma, -63% (active); in the experiment with EKVX NSCLC, -46.9% (active); with SN12C renal, -61% (active). Moreover, the growth with UO-31 renal was -96.6% (active); in the experiment with TK-10 renal, -89.8% (active); with ACHN renal, -95.7% (active); in the experiment with CAKI-1 renal, -87.2% (active); with A498 renal, -78.3% (active); in the experiment with CCRF-CEM leukemia, 0.17% (active). For the same compound, the growth in the experiment with MOLT-4 leukemia is 4.89% (active).

These data come from PubChem BioAssay (NCI).
